The text below walks through data of PubChem BioAssay (Tox21).

Records with an inconclusive call do not appear. A number with no mark means an inactive call. Activity calls are given as the source filed them. Unless noted, the call rests on the fitted dose curve; in most records, active means well fitted curve in the direction sought with a large enough effect in the repeat runs; inconclusive means weak or mixed curves; inactive means no such curve, though single readings can be large; an effect the other way counts as inactive or inconclusive.

Test [1] in a line: qHTS assay to identify aromatase inhibitors - cell viability counter screen (AID 743084).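 Further: cells stimulated with testosterone during compound exposure; nearly all actives have a fitted effect of over 55% in size.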 On the technique in general: qHTS replaces the single test concentration by a dilution series.
Test [2] deals with Aryl hydrocarbon receptor (Homo sapiens) (UniProt P35869). In words: qHTS assay to identify small molecule that activate the aryl hydrocarbon receptor (AhR) signaling pathway (AID 743085). Further: nearly all actives have a fitted effect of over 15% in size. Further: potency means the concentration at half of the fitted maximal effect.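 On activation: HG2L7.5c1 human HepG2 liver cells with stably integrated DRE-driven firefly reporter; series mostly up to about 70 µM.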 The essentials: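 HepG2 cells (HG2L7.5c1) stably carrying a firefly luciferase reporter driven by 20 dioxin responsive elements were exposed to compound for 24 h at 37C after a 5 h settling period; luminescence rise (ONE-Glo) indicated activation.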
Chain of Aryl hydrocarbon receptor (Homo sapiens) (P35869 whole entry, looked up): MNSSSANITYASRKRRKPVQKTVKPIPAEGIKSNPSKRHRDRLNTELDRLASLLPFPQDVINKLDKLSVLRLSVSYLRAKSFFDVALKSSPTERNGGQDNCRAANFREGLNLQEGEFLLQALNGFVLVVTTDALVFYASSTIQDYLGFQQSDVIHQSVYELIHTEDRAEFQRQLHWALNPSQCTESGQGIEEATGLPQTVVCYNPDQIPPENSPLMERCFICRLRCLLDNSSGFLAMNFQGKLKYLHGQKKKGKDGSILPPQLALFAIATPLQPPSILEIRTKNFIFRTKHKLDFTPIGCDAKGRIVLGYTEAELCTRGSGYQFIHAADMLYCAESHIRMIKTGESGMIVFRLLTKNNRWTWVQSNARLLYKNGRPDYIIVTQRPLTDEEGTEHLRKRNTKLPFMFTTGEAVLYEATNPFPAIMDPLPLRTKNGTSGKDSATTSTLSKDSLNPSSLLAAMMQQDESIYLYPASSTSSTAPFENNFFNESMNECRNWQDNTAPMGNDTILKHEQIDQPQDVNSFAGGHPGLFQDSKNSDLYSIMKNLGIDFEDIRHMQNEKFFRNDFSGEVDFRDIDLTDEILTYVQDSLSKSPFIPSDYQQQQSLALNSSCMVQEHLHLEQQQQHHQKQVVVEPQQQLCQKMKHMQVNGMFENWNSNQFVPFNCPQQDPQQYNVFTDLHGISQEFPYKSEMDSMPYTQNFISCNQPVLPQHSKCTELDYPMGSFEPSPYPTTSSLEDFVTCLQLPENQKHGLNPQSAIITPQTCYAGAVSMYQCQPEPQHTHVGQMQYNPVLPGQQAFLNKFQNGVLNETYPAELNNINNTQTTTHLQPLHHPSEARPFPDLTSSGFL

A short description of test [3]: qHTS assay to identify small molecule that activate the aryl hydrocarbon receptor (AhR) signaling pathway - cell viability counter screen (AID 743086).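 Further: HepG2 liver cells carrying the AhR DRE luciferase reporter; series mostly up to about 70 µM; nearly all actives have a fitted effect of over 45% in size.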 The essentials:
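HepG2-AhR-luc (HG2L7.5c1) cells, 4000/well, were preincubated 5 h at 37C, exposed to compound in qHTS format for 24 hr at 37C, then given CellTiter-Fluor for 30 min; viability was read as fluorescence in the reporter wells.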

In test [4] the target is Peroxisome proliferator-activated receptor gamma (Homo sapiens) (UniProt P37231). The test is described as follows: qHTS assay to identify small molecule agonists of the peroxisome proliferator-activated receptor gamma (PPARg) signaling pathway (AID 743094; active means well fitted activation curve with a large enough effect in the signal ratio in the repeat runs, not every such curve was filed as active; the % refers to the signal ratio). In outline: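 GeneBLAzer PPARg UAS-bla HEK293H cells were plated, rested 5 h, then exposed to compounds for 17 h at 37C. Beta-lactamase activity was read by LiveBLAzer B/G FRET substrate fluorescence after 1 h at room temperature.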
Chain of Peroxisome proliferator-activated receptor gamma (Homo sapiens) (P37231 whole entry, looked up): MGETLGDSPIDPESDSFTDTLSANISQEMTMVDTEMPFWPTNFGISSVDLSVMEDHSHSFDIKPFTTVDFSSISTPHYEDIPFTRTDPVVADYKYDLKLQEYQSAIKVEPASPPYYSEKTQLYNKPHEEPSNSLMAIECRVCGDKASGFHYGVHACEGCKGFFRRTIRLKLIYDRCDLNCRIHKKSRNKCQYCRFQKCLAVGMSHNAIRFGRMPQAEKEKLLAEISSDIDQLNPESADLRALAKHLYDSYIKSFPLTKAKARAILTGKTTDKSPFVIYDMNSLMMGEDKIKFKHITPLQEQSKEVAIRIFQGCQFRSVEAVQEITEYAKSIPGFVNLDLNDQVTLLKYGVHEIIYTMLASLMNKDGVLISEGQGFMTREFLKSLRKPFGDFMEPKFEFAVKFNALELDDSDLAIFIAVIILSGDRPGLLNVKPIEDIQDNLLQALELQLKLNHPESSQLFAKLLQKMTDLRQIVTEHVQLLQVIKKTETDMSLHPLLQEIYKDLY

Test [5] in a line: qHTS assay to identify small molecule phospholipidosis (PLD) inducers (AID 1259344; active means well fitted curve in the direction sought with a large enough effect; an effect the other way counts as inactive or inconclusive). In outline:
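HepG2 cells on collagen I, attached 4 h at 37 C, were co-treated with compound and LipidTOX Red dye for 24 h at 37 C, then fixed with paraformaldehyde plus Hoechst 33342 and imaged by high-content microscopy for phospholipid accumulation.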

Test [6] has as its target Nuclear receptor subfamily 1 group I member 2 (Homo sapiens) (UniProt O75469). In words: CYP3A4 induction through human pregnane X receptor (PXR) by small molecules, qHTS assay (AID 1346984). Further: nearly all actives have a fitted effect of over 40% in size. In outline:
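DPX-2 HepG2 cells carrying a PXR response element and CYP3A4-promoter luciferase construct, treated with compounds 24 hr at 37C. Then P450-Glo CYP3A4 Luciferin-IPA substrate (3uM final) for 3 hr at 37C, One-Glo added, luminescence read.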

Test [7] shares this target. In words: Human pregnane X receptor (PXR) activation by small molecules, qHTS assay (AID 1346985). Further: nearly all actives have a fitted effect of over 40% in size. Further: potency means the concentration at half of the fitted maximal effect. The essentials:
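DPX-2 cells (HepG2 co-transfected with a PXR response element and a CYP3A4-promoter luciferase construct) were seeded at 2,000 per well, rested 5 hr at 37C, then exposed to DMSO-dissolved compounds for 24 hr. Activation was read as luciferase luminescence.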
On the % scale 0 is the no-effect control and ±100 the full control effect.

Regarding `CC(NNC(=O)c1ccccc1)c1ccccc1` (centres undefined), the Potency result in test [1], in test [3], in test [4], in test [5] and in test [6] was “inactive” each time. In addition, in test [2], the Potency was 11.9 µM (active).

Take `NC(=O)C[C@@H](N)C(=O)O`: the Potency result in test [1], in test [2] and in test [5] was “inactive” throughout.

As for `Cc1cccc(C)c1Nc1ncccc1C(=O)O`, the Potency entry in test [1], in test [4], in test [5] and in test [6] was “inactive” each time. Besides, in test [2], the Potency was 29.8 µM (active).

Consider `O=C(/C=C/c1cccc(F)c1)NC1CC1`, for which the Potency entry in test [1], in test [3], in test [4], in test [5] and in test [6] was “inactive” throughout. For the same molecule, the Potency in test [7] was 10 µM (active).

With `CC(C(=O)O)c1ccc(C2CCCCC2)c2ccccc12` (centres undefined), the Potency entry in test [1], in test [2] and in test [3] was “inactive” each time. Besides, the PLD induction in test [5] was 0.703% [at 7.66 µM].

With `O=[N+]([O-])c1ccc(Oc2ccc(N=C=S)cc2)cc1`, the Potency entry in test [1], in test [2], in test [3] and in test [5] was “inactive” in each case.

Take `O=C(O)c1cccc(/C=C2/C[C@@H]3[C@@H](/C=C/[C@@H](O)C4CCCCC4)[C@H](O)C[C@@H]3O2)c1`: the Potency entry in test [1], in test [2], in test [3] and in test [5] was “inactive” throughout.

Turning to `CC(C)(C)NC(=O)[C@H]1CC[C@H]2[C@@H]3CC=C4C=C(C(=O)O)CC[C@]4(C)[C@H]3CC[C@]12C`, the Potency result in test [1], in test [2], in test [3] and in test [5] was “inactive” each time.

As for `O=C(c1cc2ccccc2o1)N1CCN(Cc2ccccc2)CC1`, the Potency entry in test [1], in test [3], in test [4], in test [5], in test [6] and in test [7] was “inactive” throughout.

Consider `Cc1cc(-n2c(=O)[nH]c(=O)n(C)c2=O)ccc1Oc1ccc(S(=O)(=O)C(F)(F)F)cc1`, for which the Potency entry in test [1], in test [2] and in test [5] was “inactive” in each case.

`C#CCOc1ccc2c(C)cc(=O)oc2c1`: the Potency entry in test [1], in test [3], in test [4], in test [5] and in test [6] was “inactive” throughout.

Turning to `Cc1ccccc1CNc1ncnc2c1ncn2[C@@H]1O[C@H](CO)[C@@H](O)[C@H]1O`, the Potency entry in test [1], in test [2], in test [3] and in test [5] was “inactive” each time.

Turning to `CCCCCCC(=O)O[C@H]1CC[C@H]2[C@@H]3CCc4cc(O)ccc4[C@H]3CC[C@]12C`, the Potency entry in test [1], in test [2], in test [3] and in test [5] was “inactive” each time.

Regarding `CCC(=O)OCC(=O)[C@@]1(OC(=O)CC)[C@@H](C)C[C@H]2[C@@H]3CCC4=CC(=O)C=C[C@]4(C)[C@@]3(Cl)[C@@H](O)C[C@@]21C`, the Potency entry in test [1] and in test [5] was “inactive” in each case. Further, the Potency in test [2] is 10.6 µM (active).

As for `CC(=O)[C@@]1(O)CC[C@H]2[C@@H]3C=C(Cl)C4=CC(=O)[C@@H]5C[C@@H]5[C@]4(C)[C@H]3CC[C@@]21C`, the Potency result in test [1], in test [3], in test [4], in test [5], in test [6] and in test [7] was “inactive” throughout.

Regarding `C#CCC(Cc1cnc2nc(N)nc(N)c2n1)c1ccc(C(=O)N[C@@H](CCC(=O)O)C(=O)O)cc1` (some centres undefined), the Potency result in test [1], in test [2] and in test [3] was “inactive” in each case. The PLD induction in test [5] is 6.01% [at 0.306 µM].

With `CS(=O)(=O)OCCCNCCCOS(C)(=O)=O`, the Potency result in test [1], in test [2], in test [3] and in test [5] was “inactive” each time.

With `CC1(C)S[C@@H]2[C@H](NC(=O)[C@H](N)c3ccccc3)C(=O)N2[C@H]1C(=O)OCOC(=O)[C@@H]1N2C(=O)C[C@H]2S(=O)(=O)C1(C)C`, the Potency result in test [1], in test [2], in test [3] and in test [5] was “inactive” throughout.

Take `CCOC(=O)COc1ccc2c(C)c(CCN(CC)CC)c(=O)oc2c1`: the Potency entry in test [1], in test [2], in test [3] and in test [4] was “inactive” each time. Further, the PLD induction in test [5] was -3.34% [at 7.66 µM].

Consider `CC(=O)N[C@@H](CC(=O)N[C@@H](CCC(=O)O)C(=O)O)C(=O)O`, for which the Potency entry in test [1], in test [2], in test [3], in test [4] and in test [5] was “inactive” each time.

Regarding `CN[C@@H]1CCc2[nH]c3ccc(C(N)=O)cc3c2C1`, the Potency result in test [1], in test [2], in test [3] and in test [4] was “inactive” throughout. The PLD induction in test [5] is -1.34% [at 1.53 µM].

`CC(O)[C@@H]1NC(=O)[C@H](CCCCN)NC(=O)[C@@H](Cc2c[nH]c3ccccc23)NC(=O)[C@H](Cc2ccccc2)NC(=O)[C@@H](NC(=O)[C@H](N)Cc2ccccc2)CSSC[C@@H](C(=O)N[C@H](CO)[C@@H](C)O)NC1=O` (some centres undefined): the Potency result in test [1], in test [2], in test [3], in test [4] and in test [5] was “inactive” throughout.

`O=c1[nH]cnc2[nH]cc(CN3CCCCC3)c12`: the Potency result in test [1], in test [2], in test [3] and in test [4] was “inactive” throughout. The PLD induction in test [5] was 1.92% [at 1.53 µM].

As to `CCOC(=O)Cc1cccc(-c2cc(CCCCCCc3ccc(O[C@H]4O[C@H](COC(C)=O)[C@@H](OC(C)=O)[C@H](OC(C)=O)[C@@H]4OC(C)=O)c(-c4cccc(CC(=O)OCC)c4)c3)ccc2O[C@H]2O[C@H](COC(C)=O)[C@@H](OC(C)=O)[C@H](OC(C)=O)[C@@H]2OC(C)=O)c1`, the Potency result in test [1], in test [2], in test [3], in test [4] and in test [5] was “inactive” each time.

Regarding `O=C[C@H](O)[C@@H](O)[C@H](O[C@H]1O[C@H](CO)[C@@H](O[C@H]2O[C@H](CO)[C@@H](O)[C@H](O)[C@H]2O)[C@H](O)[C@H]1O)[C@H](O)CO`, the Potency entry in test [1], in test [2], in test [3], in test [4] and in test [5] was “inactive” in each case.
